PubChem BioAssay AID504725 (Broad Institute, 2011)
Potency and affinity values are given separately. Activity calls are given as the source filed them. The rule behind the calls is not given here.

biological target: KSHV LANA C-terminal domain (residues 932-1162) binding to LBS DNA (UniProt O40947); assay: inhibitors of C-LANA binding to LBS DNA, dose response, biochemical, fluorescence polarization, cherry-picked samples (AID 504725); conditions: MBP-C-LANA / FAM-LBS DNA fluorescence polarization, percent change from plate compound-well median; series mostly up to 35 µM

outcome, inactive:
COc1cccc(NC(=S)N2CCN(C(c3ccccc3)c3ccccc3)CC2)c1
CCCc1cc(=O)oc2cc(C)cc(OCC(=O)O)c12
CCCC1(C2CCCC2)NC(=O)NC1=O (configuration not stated)
COCCN(C(=O)CN1CCCc2ccccc21)c1c(N)n(Cc2ccccc2)c(=O)[nH]c1=O
O=[N+]([O-])c1cccc(CSc2nc3ccccc3[nH]2)c1
COc1ccccc1N1CCN(S(=O)(=O)c2c(C)[nH]c(C)c2C(=O)N2CCCC2)CC1
CCOC(=O)CN1NC2(CCCCCC2)NC1=S
S=c1c2c(nc3nc[nH]n13)CCC2
O=c1c2c(nc3cc(-c4ccc(F)cc4)[nH]n13)CCC2
CCCCn1c(N)c(N(CCOC)C(=O)c2cc(C)oc2C)c(=O)[nH]c1=O
NNc1nc2sc3c(c2c(=O)n1C1CCCCC1)CCN(Cc1ccccc1)C3
O=C(O)/C(=C\c1cccs1)Sc1nnc(-c2ccc(F)cc2)o1
C=CCOC(=O)C1=C[C@H](c2csc3ccccc23)C[C@H](OCc2ccc(CO)cc2)O1
Cc1cc(/C=N/Nc2ccc([N+](=O)[O-])cn2)c(C)n1-c1cccc(C(=O)O)c1
CCN(C(=O)COC(=O)CCCOc1ccc(Cl)cc1C)c1c(N)n(Cc2ccccc2)c(=O)[nH]c1=O
O=C(Cn1ncc(N2CCCC2)c(Cl)c1=O)c1ccc(Cl)cc1
COc1ccc(NC(=O)CO/N=C2/CCCc3nonc32)c(OC)c1
O=c1c2cc(O)c(O)cc2oc2cc(O)c(C3OC(CO)C(O)C(O)C3O)c(O)c12 (configuration not stated)
CCC(C)[C@H](NC(=O)[C@@H]1Cc2ccccc2CN1)C(=O)Nc1ccc2c(c1)OCO2 (some centres not stated)
Nc1nc(-c2ccc(C(=O)O)cc2)cs1
COC(=O)C1CCN(C(=O)COC(=O)Cc2c[nH]c3ccccc23)CC1
Cc1ccc(C(CC(=O)N2CCCCC2)c2ccccc2)c(O)c1C (configuration not stated)
